Counter-ions that a name gives are not always drawn. ± gives the standard deviation of the averaged measurements.
Columns and labels:
Assay in all cases: cell viability (% of vehicle); higher = less cytotoxic
Conditions in all cases: 10 µM; 72 h
[1] = tested on: HCI01 (cells of a triple-negative basal-like breast cancer xenograft)
[2] = tested on: HCI03 (cells of an ER-positive luminal breast cancer xenograft)
[3] = tested on: HCI09 (cells of a triple-negative luminal androgen receptor type breast cancer xenograft)
[4] = tested on: HCI11 (cells of an ER-positive luminal breast cancer xenograft)
[5] = tested on: HCI13 (cells of an ER-positive luminal breast cancer xenograft)
[6] = tested on: HCI16 (cells of a triple-negative basal-like breast cancer xenograft)
[7] = tested on: UCD52 (cells of a triple-negative basal-like breast cancer xenograft)
[8] = tested on: WHIM2 (cells of a triple-negative basal-like breast cancer xenograft)
[9] = tested on: WHIM30 (cells of a triple-negative basal-like breast cancer xenograft)
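Note: PDX cells carrying CMV promoter-driven luciferase, viability read as total photon flux per second by IVIS imaging following D-luciferin, vehicle control 0.1% DMSO.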

| Compound | cell viability [1] | cell viability [2] | cell viability [3] | cell viability [4] | cell viability [5] | cell viability [6] | cell viability [7] | cell viability [8] | cell viability [9] |
| --- | --- | --- | --- | --- | --- | --- | --- | --- | --- |
| CCOC(=O)CC(=O)N1CCSC1COc1ccccc1OC (centres undefined) [Moguisteine] | 68.2 ± 37 | 114 | 102 ± 8.2 | 89.5 | 115 ± 9 | 127 | 83.2 ± 4.3 | 88.7 ± 22 | 131 ± 4.4 |
| Nc1ccc(S(=O)(=O)Nc2ncccn2)cc1 [Sulfadiazine] | 131 ± 9.1 | 126 | 158 ± 83 | 103 | 153 ± 29 | 101 | 95.5 ± 16 | 101 ± 21 | 118 ± 18 |
| CN(Cc1ccc(C(C)(C)C)cc1)Cc1cccc2ccccc12.Cl [Butenafine HCl] | 104 ± 1.5 | 99.2 | 117 ± 19 | 104 | 72.7 ± 4.7 | 151 | 81.4 ± 2.7 | 56.2 ± 12 | 142 ± 3.3 |
| S=C(NCc1ccc2c(c1)OCO2)N1CCN(c2ncnc3c2oc2ccccc23)CC1 [Amuvatinib (MP-470, HPK 56)] | 107 ± 48 | 120 | 40 ± 18 | 81.7 | 82 ± 9.2 | 84.3 | 73 ± 1.1 | 149 ± 3.3 | 75.2 ± 9.7 |
| CNC(=O)CN(CCN(CCN(CC(=O)[O-])CC(=O)NC)CC(=O)[O-])CC(=O)[O-].O.[Gd+3] [Gadodiamide] | 99.5 ± 27 | 111 | 99 ± 15 | 90.1 | 83.6 ± 8.9 | 112 | 104 ± 7.4 | 92.5 ± 29 | 94.5 ± 5.2 |
| O=c1cc(O)c(Cl)c[nH]1 [Gimeracil] | 96.4 ± 1.7 | 131 | 94 ± 19 | 112 | 123 ± 14 | 91 | 87.8 ± 3.9 | 102 ± 15 | 101 ± 17 |
| CC(=O)Nc1ncc([N+](=O)[O-])s1 [Nithiamide] | 112 ± 16 | 159 | 106 ± 6.2 | 105 | 67.5 ± 5.2 | 133 | 109 ± 6.1 | 117 ± 13 | 91.3 ± 2 |
| O=c1sn(-c2cccc3ccccc23)c(=O)n1Cc1ccccc1 [Tideglusib] | 119 ± 20 | 114 | 98.2 ± 11 | 96.3 | 95.7 ± 14 | 94.7 | 78.4 ± 1.8 | 86.22 ± 0.6 | 131 ± 9.7 |
| O=C(O)CSCC(=O)NC1CCSC1=O (centres undefined) [Erdosteine] | 105 ± 12 | 125 | 108 ± 27 | 108 | 87.3 ± 5.8 | 134 | 94.1 ± 8.3 | 119 ± 33 | 177 ± 44 |
| Cc1c(N(C)C)c(=O)n(-c2ccccc2)n1C [Amidopyrine] | 99.1 ± 16 | 118 | 94.5 ± 19 | 93.2 | 76.33 ± 0.62 | 97.5 | 97.8 ± 7.1 | 117 ± 37 | 122 ± 8.5 |
| Cc1cccc(Nc2ccncc2S(=O)(=O)NC(=O)NC(C)C)c1 [Torsemide] | 84.3 ± 43 | 140 | 95.4 ± 16 | 93.5 | 120 ± 21 | 127 | 106 ± 1.8 | 106 ± 1.5 | 171 ± 13 |
| Nc1c(CC(=O)[O-])cccc1C(=O)c1ccc(Br)cc1.[Na+] [Bromfenac Sodium] | 134 ± 34 | 104 | 82.1 ± 13 | 103 | 76.6 ± 16 | 96.2 | 89 ± 4 | 132 ± 25 | 111 ± 6.5 |
| Nc1nc(F)nc2c1ncn2C1OC(COP(=O)(O)O)C(O)C1O (centres undefined) [Fludarabine Phosphate (Fludara)] | 101 ± 16 | 134 | 98.1 ± 17 | 124 | 98.8 ± 10 | 106 | 98.2 ± 4.5 | 127 ± 32 | 115 ± 13 |
| CS(=O)(=O)c1ccc(C(=O)Nc2ccc(Cl)c(-c3ccccn3)c2)c(Cl)c1 [GDC-0449 (Vismodegib)] | 109 ± 40 | 94.4 | 69.5 ± 20 | 104 | 105 ± 7.7 | 83.4 | 67.1 ± 1.8 | 111 ± 5.5 | 133 ± 2.4 |
| Brc1c(NC2=NCCN2)ccc2nccnc12.O=C(O)C(O)C(O)C(=O)O [Brimonidine Tartrate] | 123 ± 9.2 | 125 | 78 ± 4.6 | 89.9 | 88.5 ± 4.5 | 124 | 90.8 ± 10 | 125 ± 25 | 98.4 ± 1.3 |
| CCS(=O)(=O)CCn1c([N+](=O)[O-])cnc1C [Tinidazole] | 92 ± 28 | 111 | 79.8 ± 12 | 88.6 | 101 ± 4.4 | 101 | 83.4 ± 14 | 81.2 ± 1.9 | 163 ± 1.9 |
| Cc1ccc(NC(=O)c2ccc(CN3CCN(C)CC3)cc2)cc1Nc1nccc(-c2cccnc2)n1 [Imatinib (STI571)] | 87.1 ± 42 | 156 | 86.31 ± 0.75 | 89.4 | 108 ± 5.6 | 98.9 | 89.2 ± 1.7 | 91.7 ± 19 | 104 ± 12 |
| S=c1nc[nH]c2nc[nH]c12 [Mercaptopurine (6-MP)] | 108 ± 4.9 | 104 | 116 ± 6 | 81.6 | 92.3 ± 12 | 74.9 | 91.6 ± 4.2 | 99.3 ± 24 | 118 ± 32 |

| Compound | cell viability [1] | cell viability [2] | cell viability [3] | cell viability [4] | cell viability [5] | cell viability [6] | cell viability [7] | cell viability [8] | cell viability [9] |
| --- | --- | --- | --- | --- | --- | --- | --- | --- | --- |
| CC(C)c1nc(CN(C)C(=O)NC(CCN2CCOCC2)C(=O)NC(CCC(Cc2ccccc2)NC(=O)OCc2cncs2)Cc2ccccc2)cs1 (centres undefined) [Cobicistat (GS-9350)] | 83.3 ± 3.6 | 74.2 | 53.3 ± 17 | 52.3 | 64.4 ± 11 | 128 | 67 ± 4.4 | 78.1 ± 3.2 | 96.6 ± 3.7 |
| Nc1ccn([C@@H]2O[C@H](CO)[C@@H](O)C2(F)F)c(=O)n1 [Gemcitabine HCl] | 96.1 ± 22 | 109 | 93 ± 23 | 103 | 89.6 ± 16 | 107 | 133 ± 24 | 75.7 ± 7.1 | 105 ± 14 |
| COCCCCC(=NOCCN)c1ccc(C(F)(F)F)cc1.O=C(O)C=CC(=O)O [Fluvoxamine maleate] | 120 ± 4.3 | 111 | 90.71 ± 0.25 | 93 | 94.6 ± 7.2 | 67.7 | 84.9 ± 8.5 | 69.3 ± 19 | 107 ± 4.1 |
| COc1c2occc2cc2ccc(=O)oc12 [8-Methoxypsoralen] | 116 ± 17 | 147 | 99.5 ± 6.5 | 104 | 121 ± 13 | 122 | 106.6 ± 0.24 | 101 ± 17 | 97.9 ± 1.8 |
| CC(C)NCC(O)COc1ccc(CCOCC2CC2)cc1.Cl (centres undefined) [Levobetaxolol HCl] | 125 ± 30 | 104 | 112 ± 18 | 105 | 145 ± 15 | 127 | 109 ± 18 | 96.8 ± 13 | 114 ± 14 |
| COCCCOc1cc(CC(CC(N)C(O)CC(C(=O)NCC(C)(C)C(N)=O)C(C)C)C(C)C)ccc1OC.COCCCOc1cc(CC(CC(N)C(O)CC(C(=O)NCC(C)(C)C(N)=O)C(C)C)C(C)C)ccc1OC.O=C(O)C=CC(=O)O (centres undefined) [Aliskiren Hemifumarate] | 117 ± 11 | 157 | 107 ± 8.5 | 97.2 | 107 ± 2.1 | 148 | 108 ± 13 | 123 ± 14 | 140 ± 14 |
| CN1CCN2c3ccccc3Cc3ccccc3C2C1.Cl (centres undefined) [Mianserin HCl] | 124 ± 24 | 98.3 | 89.4 ± 4.5 | 95.9 | 90 ± 21 | 92.4 | 74.3 ± 4.9 | 73.1 ± 24 | 109 ± 3.4 |
| FC(F)(F)c1ccc(CNc2ccc(Cc3c[nH]c4ncc(Cl)cc34)cn2)cn1 [Pexidartinib (PLX3397)] | 100 ± 1.4 | 139 | 73.6 ± 3.9 | 91.3 | 96.9 ± 7.1 | 116 | 97.4 ± 16 | 96.5 ± 8.4 | 86 ± 11 |
| O=C([O-])Cc1ccccc1Nc1c(Cl)cccc1Cl.[K+] [Diclofenac Potassium] | 117 ± 9.3 | 106 | 100 ± 24 | 100 | 65.9 ± 1.7 | 114 | 73.8 ± 2.9 | 109 ± 28 | 117 ± 39 |
| Cc1nc2n(c(=O)c1CCN1CCC(c3noc4cc(F)ccc34)CC1)CCCC2O (centres undefined) [Paliperidone] | 106 ± 11 | 172 | 94.6 ± 17 | 86.3 | 117 ± 4 | 113 | 113 ± 7.6 | 135 ± 24 | 127 ± 4.2 |
| CCCCCCNC(=O)n1cc(F)c(=O)[nH]c1=O [Carmofur] | 110 ± 5.8 | 103 | 67.7 ± 9.4 | 131 | 80.9 ± 6.8 | 108 | 109 ± 41 | 92.5 ± 38 | 120 ± 17 |
| CC(Nc1ncnc2nc[nH]c12)c1cc2cccc(Cl)c2c(=O)n1-c1ccccc1 (centres undefined) | 91.5 ± 1.5 | 53.1 | 71.9 ± 26 | 66.4 | 45.8 ± 4.9 | 81.8 | 67.3 ± 1.7 | 51.1 ± 15 | 95.3 ± 2.1 |
| Clc1ccc2c(c1)CCc1cccnc1C2=C1CCNCC1 [Desloratadine] | 164 ± 55 | 143 | 99.6 ± 1.5 | 77.5 | 128 ± 19 | 128 | 67.2 ± 9.1 | 69.5 ± 16 | 102 ± 7.8 |
| CC(CN1c2ccccc2Sc2ccccc21)N(C)C (centres undefined) [Promethazine HCl] | 106 ± 15 | 90 | 75.8 ± 5.4 | 92.9 | 96.1 ± 3.6 | 107 | 73.3 ± 6.1 | 85 ± 17 | 114 ± 7.7 |
| CC12CC3CC(C)(C1)CC(N)(C3)C2.Cl [Memantine hydrochloride] | 88.8 ± 14 | 146 | 104 ± 13 | 99.3 | 116 ± 3.6 | 98.2 | 92.37 ± 0.13 | 88.1 ± 15 | 156 ± 21 |
| NC(N)=Nc1nc(CSCCC(N)=NS(N)(=O)=O)cs1 [Famotidine] | 120 ± 16 | 127 | 103 ± 8.7 | 98.9 | 149 ± 20 | 98.6 | 78.5 ± 6.2 | 85.9 ± 6.1 | 165 ± 4.1 |
| N#CC(c1ccc(Cl)cc1)c1c(Cl)cc(-n2ncc(=O)[nH]c2=O)cc1Cl (centres undefined) [Diclazuril] | 98.7 ± 32 | 119 | 64 ± 57 | 95.3 | 59.1 ± 10 | 123 | 96.3 ± 31 | 115 ± 19 | 161 ± 11 |
| CC/C(=C(\c1ccccc1)c1ccc(OCCN(C)C)cc1)c1ccccc1 [Tamoxifen] | 39.1 ± 8.5 | 139 | 58.5 ± 44 | 120 | 82.5 ± 42 | 88.8 | 74.5 ± 15 | 70.4 ± 0.76 | 123 ± 9.1 |

From the supplement of paper PMC6992640
